Consider 4 compounds from PubChem BioAssay.

A short description of assay [1]: E. coli DRC41 culture turbidity changes, primary screen, E. coli filamentation inducer project, strain DRC41, OD650, 48 h (AID 1152).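 Also: E. coli MC1000 strain DRC41 lacking acrAB efflux pump and sulA.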 The following applies: E. coli DRC41 (acrAB sulA), higher = more signal, called active from +8 up or from −8 down.
Assay [2] in a line: small-molecule binders of probe aLefty1, primary screen, biochemical, small-molecule microarray, 635/667 nm fluorescence (AID 1153).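 Also: score merges spot fluorescence with signal-to-noise ratio from the scanned slide images.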 The following applies: higher = more signal.
A short description of assay [3]: PSAC antagonists in infected red cells, primary screen, cell-based, P. falciparum Indochina, OD700, 1 h (AID 1154). The following applies: P. falciparum Indochina infected RBC osmotic lysis, higher = more signal, called active from +8 up or from −8 down.
Assay [4] can be described thus: PSAC antagonists in infected red cells, primary screen, cell-based, P. falciparum Indochina, OD700, 2 h (AID 1155).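 Also: lysis reports solute entry through the parasite surface anion channel PSAC; channel blockers reduce lysis of infected cells.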 The following applies: P. falciparum Indochina infected erythrocytes, osmotic lysis OD700; higher = more signal, called active from +8 up or from −8 down.
Assay [5] in a line: osmotic lysis modulators in infected erythrocytes, primary screen, PSAC antagonist project, cell-based, P. falciparum Indochina, OD700, 3 h (AID 1156). The following applies: higher = more signal, called active from +8 up or from −8 down.
A short description of assay [6]: PSAC antagonists in infected red cells, primary screen, cell-based, P. falciparum Indochina, OD700, 18 h (AID 1157). The following applies: P. falciparum Indochina infected erythrocytes, osmotic lysis OD700, 18 h; higher = more signal, called active from +8 up or from −8 down.
The nature of assay [7]: modulators of S6 phosphorylation in cells, primary screen, cell-based, A549, cytoblot, luminescence, serum-stimulated (AID 1158).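 Also: serum-stimulated A549 lung adenocarcinoma cells; signal is phosphorylated S6 detected by cytoblot immunostaining with HRP secondary.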 The following applies: A549 phospho-S6 cytoblot, 5 h, higher = more signal.
The target in assay [8] is NADPH oxidase 2 (Homo sapiens) (UniProt P04839). Nature of the assay: NOX2-dependent H2O2 signal modulators, primary screen, NOX inhibitor project, cell-based, HEK293-NOX2, PMA-stimulated, Amplex Red fluorescence (AID 1159). Also: test concentration not given here. The following applies: 45 min, higher = more signal, called active from +8 up or from −8 down.
Assay [9] deals with NADPH oxidase 4 (Homo sapiens) (UniProt Q9NPH5). Nature of the assay: NOX4-dependent H2O2 signal modulators, primary screen, NOX inhibitor project, cell-based, HEK293-NOX4, tetracycline-induced, Amplex Red fluorescence (AID 1160). The following applies: 45 min, higher = more signal, called active from +8 up or from −8 down.
Assay [10] deals with NADPH oxidase 5 (Homo sapiens) (UniProt Q96PH1). Put plainly: NOX5-dependent H2O2 signal modulators, primary screen, NOX inhibitor project, cell-based, HEK293-NOX5, Amplex Red fluorescence (AID 1161). Conditions: HEK293-NOX5, ionomycin, 45 min, higher = more signal.
Assay [11] is described as follows: A549 cell viability effects, profiling panel, calcein-AM fluorescence, 48 h, basal (AID 1162). Also: test concentration not given here. Conditions: higher = more signal.
Assay [12] is described as follows: adipocyte viability effects, profiling panel, cell-based, 3T3-L1 adipocytes, calcein-AM fluorescence, 48 h, basal (AID 1163). Also: test concentration not given here. Conditions: 3T3-L1 adipocytes viability, higher = more signal.
Assay [13] in a line: HepG2 cell viability effects, profiling panel, calcein-AM fluorescence, 48 h, basal (AID 1164). Also: test concentration not given here. The following applies: higher = more signal.
Assay [14] in a line: MM1S cell viability effects, profiling panel, calcein-AM fluorescence, 48 h, basal (AID 1165).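 Also: viability of MM1S multiple myeloma cells under basal unstimulated conditions; test concentration not given here.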 Conditions: higher = more signal.
The nature of assay [15]: basal RPMI8226 viability, no added stimulus, profiling panel, cell-based, calcein-AM fluorescence, 48 h, PK04 Diversity Set (AID 1166).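 Also: cells grown under basal conditions without added stimulus; test concentration not given here.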 The following applies: RPMI8226 myeloma viability, higher = more signal.
The nature of assay [16]: basal HepG2 mitochondrial membrane potential changes, profiling panel, cell-based, JC-1 fluorescence, 24 h, 100 nL compound (AID 1167). Also: test concentration not given here. The following applies: higher = more signal.
Assay [17] is described as follows: basal 3T3-L1 adipocyte mitochondrial potential changes, profiling panel, cell-based, JC-1 fluorescence, 3T3-L1 adipocytes, 24 h, 100 nL compound (AID 1168). Also: test concentration not given here. The following applies: JC-1 mitochondrial fluorescence, higher = more signal, called active from +8 up or from −8 down.
Assay [18] in a line: basal RPMI8226 mitochondrial membrane potential changes, profiling panel, cell-based, JC-1 fluorescence, 24 h, 100 nL compound (AID 1169). Also: test concentration not given here. The following applies: RPMI8226 myeloma, JC-1 mitochondrial potential fluorescence, higher = more signal.
Assay [19] can be described thus: basal MM1S mitochondrial membrane potential changes, profiling panel, cell-based, JC-1 fluorescence, 24 h, 100 nL compound (AID 1170). Also: test concentration not given here. Conditions: higher = more signal.
The nature of assay [20]: A549 lung cancer cell viability effects, profiling panel, resazurin fluorescence, 24 h, PK04 Diversity Set (AID 1171). Also: test concentration not given here. Conditions: higher = more signal, called active from +8 up or from −8 down. (Alamar Blue is a resazurin reagent that responds to reducing activity.)

Molecules are shown by their SMILES. Calls of active or inactive are those of the source.

Chain of NADPH oxidase 2 (Homo sapiens) (P04839 whole entry, looked up): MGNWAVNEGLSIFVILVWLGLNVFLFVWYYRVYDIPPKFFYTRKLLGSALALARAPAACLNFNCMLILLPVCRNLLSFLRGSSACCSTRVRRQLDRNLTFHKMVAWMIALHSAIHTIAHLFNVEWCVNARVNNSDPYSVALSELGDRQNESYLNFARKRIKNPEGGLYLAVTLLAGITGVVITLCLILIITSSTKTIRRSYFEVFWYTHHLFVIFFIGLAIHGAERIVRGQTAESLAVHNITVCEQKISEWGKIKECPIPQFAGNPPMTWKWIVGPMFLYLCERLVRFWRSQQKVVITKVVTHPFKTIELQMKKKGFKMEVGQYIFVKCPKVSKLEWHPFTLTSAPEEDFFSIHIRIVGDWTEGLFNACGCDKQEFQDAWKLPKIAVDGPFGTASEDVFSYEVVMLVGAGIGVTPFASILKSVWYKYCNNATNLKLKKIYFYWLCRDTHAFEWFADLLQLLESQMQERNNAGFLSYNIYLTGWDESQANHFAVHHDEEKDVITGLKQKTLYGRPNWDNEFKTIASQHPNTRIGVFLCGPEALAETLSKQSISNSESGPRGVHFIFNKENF
Chain of NADPH oxidase 4 (Homo sapiens) (Q9NPH5 whole entry, looked up): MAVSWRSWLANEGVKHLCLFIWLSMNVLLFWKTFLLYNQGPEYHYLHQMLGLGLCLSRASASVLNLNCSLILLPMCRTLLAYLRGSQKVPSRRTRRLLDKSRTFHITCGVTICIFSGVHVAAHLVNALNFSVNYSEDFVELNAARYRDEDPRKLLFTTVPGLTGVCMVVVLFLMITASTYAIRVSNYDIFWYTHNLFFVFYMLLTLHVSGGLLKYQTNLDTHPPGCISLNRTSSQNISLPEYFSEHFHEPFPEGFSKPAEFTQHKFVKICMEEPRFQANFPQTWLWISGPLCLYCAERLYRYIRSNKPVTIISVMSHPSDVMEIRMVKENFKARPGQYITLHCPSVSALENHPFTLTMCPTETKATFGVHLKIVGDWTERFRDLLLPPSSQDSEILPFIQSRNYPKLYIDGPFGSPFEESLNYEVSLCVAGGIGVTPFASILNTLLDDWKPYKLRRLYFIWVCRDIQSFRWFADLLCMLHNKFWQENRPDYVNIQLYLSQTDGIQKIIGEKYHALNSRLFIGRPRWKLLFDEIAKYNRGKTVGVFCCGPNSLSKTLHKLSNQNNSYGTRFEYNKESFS
Chain of NADPH oxidase 5 (Homo sapiens) (Q96PH1 whole entry, looked up): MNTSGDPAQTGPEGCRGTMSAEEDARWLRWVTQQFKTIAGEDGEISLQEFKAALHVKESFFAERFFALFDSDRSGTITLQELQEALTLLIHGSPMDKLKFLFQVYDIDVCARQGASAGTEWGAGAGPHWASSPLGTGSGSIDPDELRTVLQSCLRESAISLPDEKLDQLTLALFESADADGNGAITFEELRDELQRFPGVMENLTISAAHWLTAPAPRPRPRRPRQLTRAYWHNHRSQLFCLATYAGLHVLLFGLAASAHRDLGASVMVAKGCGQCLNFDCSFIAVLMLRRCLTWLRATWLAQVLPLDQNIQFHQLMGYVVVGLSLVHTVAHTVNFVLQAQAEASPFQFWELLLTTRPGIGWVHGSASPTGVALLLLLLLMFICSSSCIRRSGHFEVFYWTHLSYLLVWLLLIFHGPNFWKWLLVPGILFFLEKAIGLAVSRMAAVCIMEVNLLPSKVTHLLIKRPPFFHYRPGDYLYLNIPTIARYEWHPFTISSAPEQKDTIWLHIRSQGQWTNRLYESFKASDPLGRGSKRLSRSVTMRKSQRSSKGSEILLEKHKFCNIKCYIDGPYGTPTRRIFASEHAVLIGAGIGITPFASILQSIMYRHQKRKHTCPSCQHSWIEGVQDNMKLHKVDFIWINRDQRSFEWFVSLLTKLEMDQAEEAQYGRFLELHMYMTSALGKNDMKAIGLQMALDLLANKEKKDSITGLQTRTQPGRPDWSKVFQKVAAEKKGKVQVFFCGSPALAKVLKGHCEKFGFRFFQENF

In the case of `CCCNC(=O)[C@@]1(c2ccc([N+](=O)[O-])cc2)CC(=O)N(C(C)C)[C@@H]1c1ccc(CO)cc1`, the z-score in assay [1] is -0.169 (inactive); in [3], 1.4 (inactive); in [4], -0.366 (inactive); in assay [5] it was 1.18 (inactive); in assay [6], 0.205 (inactive); in assay [7] it was 0.0662. Moreover, the z-score in assay [8] was -0.144 (inactive); in assay [9], 0.069 (inactive); in assay [10], -1.85; in assay [11], 0.186; in assay [12], 0.81; in assay [13], -0.359. Moreover, the z-score was 0.167 in assay [14]; 0.11 in assay [15]; -0.534 in assay [16]; -0.584 (inactive) in assay [17]; 0.195 in [18]; 0.892 in assay [19]. Also, the z-score in [20] was 0.0564 (inactive). This compound returned a composite z-score in assay [2] of -0.207.

With `CC1CC/C=C\[C@H]2OC34C=CCN(Cc5ccccc5)C(=O)[C@H]3N(CCCCCCO)C(=O)[C@@H]4C2C(=O)O1` (stereo not given in full), the z-score is 0.528 (inactive) in assay [1]; -0.107 (inactive) in assay [3]; 0.179 (inactive) in assay [4]; 0.731 (inactive) in [5]; 0.111 (inactive) in assay [6]; 1.98 in [7]. Further, the z-score is 1.71 (inactive) in [8]; 0.185 (inactive) in assay [9]; 2.2 in assay [10]; 1.3 in assay [11]; 0.221 in assay [12]; 0.881 in [13]. Moreover, the z-score in [14] is 1.41; in assay [15], 0.0497; in assay [16] it was 0.0727; in assay [17], -0.0479 (inactive); in assay [18] it was 0.62; in assay [19], 1.34. Moreover, in [20], the z-score is 0.919 (inactive). The composite z-score in assay [2] was 0.0249.

Turning to `CC(C)N1C(=O)C[C@@](C(=O)NCCN2CCOCC2)(c2ccc([N+](=O)[O-])cc2)[C@H]1c1ccc(CO)cc1`, the z-score in [1] was 0.344 (inactive); in assay [3], 1.63 (inactive); in [4] it was -0.0494 (inactive); in [5], 1.53 (inactive); in assay [6], 0.35 (inactive); in [7], 0.265. Further, the z-score is -0.54 (inactive) in assay [8]; -0.685 (inactive) in [9]; -2.46 in assay [10]; -0.827 in assay [11]; -0.641 in assay [12]; -0.235 in assay [13]. In addition, the z-score in [14] was -0.617; in assay [15], 0.0859; in assay [16], 0.0432; in assay [17], -0.279 (inactive); in assay [18] it was -0.95; in assay [19] it was -0.672. Further, the z-score in assay [20] was 1.05 (inactive). The composite z-score in assay [2] was -0.832.

In the case of `NC(=O)N1C(=O)C2C(C1=O)C1C=C(CCCO)C2C(C2CC2)N1Cc1sc2ccccc2c1Cl` (stereo not given), the z-score in assay [1] is 0.4 (inactive); in [3], 13.4 (active); in assay [4] it was 2.12 (inactive); in [5], 0.394 (inactive); in assay [6], 1.07 (inactive); in assay [7], 0.125. The z-score in assay [8] is 2.74 (inactive); in assay [9], 0.923 (inactive); in assay [10], -0.549; in [11], 1.01; in assay [12] it was 0.66; in assay [13] it was 0.839. The z-score is -2.97 in [14]; -0.868 in assay [15]; 0.709 in assay [16]; 0.0485 (inactive) in assay [17]; -0.0842 in assay [18]; 0.193 in [19]. The z-score in assay [20] is 1.09 (inactive). Besides, the composite z-score in assay [2] amounted to 0.105.
